60 compounds from PubChem BioAssay AID2796 (The Scripps Research Institute Molecular Screening Center, 2010) can be followed below.

Hit rate of the full screen: of about 320,000 compounds, about 8,000 (2.5%) were called active. The sample holds actives, similar compounds and a random draw of the others, so the mix is not that of the screen. Values without a mark were called inactive. No stated cut-off is given here; in the data, active means activation above about 47%; inactive means the rest.

The target in the assay is Aryl hydrocarbon receptor (Homo sapiens) (UniProt P35869). Put plainly: AHR activators, primary screen, cell-based, luminescence, luciferase reporter, human (AID 2796).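 Further: 0% = vehicle wells and 100% = reference agonist.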 The conditions noted are these: AHR-responsive luciferase reporter cells, at 5 µM, hits give high values. (In general: In a reporter assay the amount or activity of a reporter protein is the signal.)
Chain of Aryl hydrocarbon receptor (Homo sapiens) (P35869 whole entry, looked up): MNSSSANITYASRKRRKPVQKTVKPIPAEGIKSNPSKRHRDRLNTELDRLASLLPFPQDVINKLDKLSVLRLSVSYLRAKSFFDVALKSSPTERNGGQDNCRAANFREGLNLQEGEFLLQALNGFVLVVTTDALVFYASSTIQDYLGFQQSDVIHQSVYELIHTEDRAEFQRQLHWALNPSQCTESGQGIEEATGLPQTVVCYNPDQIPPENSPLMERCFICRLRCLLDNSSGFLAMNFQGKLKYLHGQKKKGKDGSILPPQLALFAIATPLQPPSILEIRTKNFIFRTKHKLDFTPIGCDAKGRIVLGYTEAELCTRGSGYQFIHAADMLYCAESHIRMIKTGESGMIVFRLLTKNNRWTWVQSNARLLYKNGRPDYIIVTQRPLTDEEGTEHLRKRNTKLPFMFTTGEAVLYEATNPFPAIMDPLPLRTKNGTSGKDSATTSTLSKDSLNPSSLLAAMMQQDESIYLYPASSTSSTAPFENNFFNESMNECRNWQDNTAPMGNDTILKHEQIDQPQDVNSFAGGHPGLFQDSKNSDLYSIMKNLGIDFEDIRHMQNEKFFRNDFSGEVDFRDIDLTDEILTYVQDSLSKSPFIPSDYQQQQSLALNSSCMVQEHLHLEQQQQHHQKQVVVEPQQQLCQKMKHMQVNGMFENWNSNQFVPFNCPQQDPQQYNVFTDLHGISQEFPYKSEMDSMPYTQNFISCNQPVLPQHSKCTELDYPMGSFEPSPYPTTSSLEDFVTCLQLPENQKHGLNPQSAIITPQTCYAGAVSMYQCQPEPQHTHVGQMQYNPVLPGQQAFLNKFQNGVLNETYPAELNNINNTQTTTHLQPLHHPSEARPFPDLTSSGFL
`Cn1cc(CCC(=O)NCc2ccc3c(c2)OCO3)c2ccccc21`: the activation was 8.58%.

For the compound `Cc1[nH]n(-c2ccccc2)c(=O)c1/C=N/NC(=O)c1ccoc1C`, the activation was 24.8%.

`Nc1nonc1-c1noc(-c2ccc(Br)o2)n1`: the activation is 14.2%.

For `O=C(NC(=S)Nc1ccccc1N1CCCCC1)c1ccc(F)cc1`, the activation is 19.9%.

Turning to `CCOC(=O)c1c(S(=O)(=O)Nc2cccc(Cl)c2)c(C)n(C)c1C`, the activation was 21.5%.

Consider `Cc1cc(Nc2ccc(Br)cc2)nc2ccccc12`, for which the activation was 54.1% (active).

Regarding `CC(Oc1ccc(-c2ccccc2)c(F)c1)c1ccn(S(=O)(=O)c2cccc3ccccc23)n1` (stereo not given), the activation was 0.53%.

Consider `COC(=O)c1sccc1NC(=S)Nc1ccc(C)cc1`, for which the activation is 1.83%.

With `O=C(Nc1sc2c(c1C(=O)O)CCC2)c1ccccc1F`, the activation was 13.6%.

In the case of `COc1ccc2oc(=O)cc(-c3cc4ccccc4o3)c2c1`, the activation was 18.4%.

On to `COC(=O)c1ccc(COC(=O)CNC(=O)c2cccc(OC)c2)o1`, for which the activation was 0.14%.

Regarding `Cc1nc(COc2cc3oc(=O)cc(C)c3cc2Cl)cs1`, the activation is 48.1% (active).

With `CC(C)n1ncc2c(C(=O)Nc3ccc(CC#N)cc3)cc(C3CC3)nc21`, the activation is 89.9% (active).

As to `C=CCSc1nnc(Cn2c(=O)sc3ccccc32)n1C`, the activation was 0.37%.

For the compound `Cc1cc(OC(=O)c2ccc(Cl)cc2)cc(=O)n1C`, the activation is -0.96%.

In the case of `O=C1C=C(c2ccc(Cl)cc2)C(=O)N1Nc1ccccc1`, the activation was -0.76%.

For `O=C(N/N=C\c1cccc(Br)c1)c1ccccc1-n1cccc1`, the activation was 64.9% (active).

For `Cc1sc2ncn(CC(=O)NCCCC(=O)N3CCN(c4ccccc4F)CC3)c(=O)c2c1C`, the activation is -0.77%.

Turning to `Fc1ccccc1OCCSc1nc2ccccc2o1`, the activation was -9.22%.

Regarding `COc1c(O)cccc1-c1nnn(CCC(=O)OCC(=O)c2ccccc2)n1`, the activation is 1.67%.

`CCC(=O)NC(=S)Nc1ccc(NC(=O)c2ccco2)c(Cl)c1`: the activation is 84.6% (active).

For `Cc1ccc(S(=O)(=O)N(C)CC(=O)NCC(c2ccc(F)cc2)N2CCOCC2)cc1` (stereo not given), the activation was -0.69%.

`COc1ccc(CCNS(=O)(=O)c2ccc(Cl)s2)cc1OC`: the activation is 1.04%.

For the compound `Cc1cccc(NC(=O)c2cc(N3C(=O)CCC3=O)ccc2Cl)n1`, the activation was -0.56%.

For the compound `Oc1ccc(C2Nc3cccc4cccc(c34)N2)cc1`, the activation was 9.92%.

Turning to `O=C(COc1ccccc1F)Nc1nc(-c2ccccn2)cs1`, the activation is 12.4%.

As for `CCOC(=O)C1CN(S(=O)(=O)c2ccc(OC)cc2)c2cc(Cl)ccc2O1` (stereo not given), the activation is 1.38%.

With `COc1ccc(/C=N\NC(=O)c2sc(N)nc2C)cc1OC`, the activation was 77.3% (active).

Consider `Cc1c(CN2CCC(CO)(CCOc3ccccc3)CC2)[nH]c2ccc(Cl)cc12`, for which the activation is 6.78%.

Take `CCOC(=O)C1=C(C)N=C2c3ccccc3C(=O)C2C1c1ccc(Br)cc1` (stereo not given): the activation is 3.41%.

Regarding `CCOc1ccc(C(O)Cc2nc3ccccc3n2C)cc1` (stereo not given), the activation is 118% (active).

`COC(=O)c1c(NC(=O)CN2C(=O)NC(CCc3ccccc3)C2=O)sc2c1CCCCC2` (stereo not given): the activation is 6.43%.

On to `OCc1n[nH]c(CO)n1`, for which the activation was -0.81%.

For the compound `COCCNC(=O)c1ccc(S(=O)(=O)c2ccc(Cl)cc2)c(NC(C)=O)c1`, the activation is 5.01%.

Turning to `CCc1ccc2oc(-c3ccc(N)cc3)nc2c1`, the activation is 78.3% (active).

For the compound `O=C(Nc1cccc2cccnc12)c1cccc(N2C(=O)CCC2=O)c1`, the activation was -2.04%.

Consider `CCCC(=O)Nc1nnc(CC(=O)OCC)s1`, for which the activation is 3.91%.

For `CC(C)CCN1CCN(Cc2ccc(C(F)(F)F)cc2)CC1CCO` (stereo not given), the activation was 1.42%.

On to `COc1ccc(-c2csc(NC(=O)COC(=O)Cc3ccc(Cl)cc3Cl)n2)cc1`, for which the activation was 34.2%.

As for `Cc1cc(O)c(C(=O)/C=C/c2c(F)c(F)c(F)c(F)c2F)c(=O)o1`, the activation is 99.4% (active).

As to `CCOc1ccc(S(=O)(=O)Nc2cccc(C(=O)NCC3(N4CCCCC4)CCCCC3)c2)cc1`, the activation was -2.77%.

Take `CCC(C)NC(=O)C1c2ccccc2C(=O)N1Cc1ccccc1` (stereo not given): the activation is 0.97%.

`Cc1cccc(C)c1NC(=O)C1CCCN1C(=O)OC(C)(C)C` (stereo not given): the activation is 4.06%.

In the case of `O=C(CCCN1C(=O)CSc2ncccc21)N1CCN(c2cccc(C(F)(F)F)c2)CC1`, the activation is 1.24%.

On to `N#CC1=C(N)Oc2c(sc3ccccc23)C1c1ccco1` (stereo not given), for which the activation is 74.7% (active).

`Cc1nn(Cc2ccccc2Cl)c(C)c1NC(=O)Cn1nc([N+](=O)[O-])c(Cl)c1C`: the activation is 0.37%.

Consider `COCCCNc1nc2c(-c3cccc(C(F)(F)F)c3)nnn2c2ccccc12`, for which the activation is 29%.

As to `N#C/C(=C(/O)Cc1cccc2ccccc12)c1nc2ccccc2s1`, the activation was 9.95%.

In the case of `Cc1ccc(/C([O-])=C(/C(=S)NCc2ccco2)[n+]2ccccc2)cc1[N+](=O)[O-]`, the activation was 2.88%.

With `C(=N\Nc1ccc2ccccc2n1)/c1ccc2c(c1)OCO2`, the activation is 101% (active).

With `CC1CCCCC12NC(=O)N(CC(=O)N1CCN(c3ccccc3)CC1)C2=O` (stereo not given), the activation is 0.1%.

Consider `Cc1cc(N/N=C\c2ccc(Br)cc2)nc(-n2nc(C)cc2C)n1`, for which the activation was 27.3%.

On to `Cn1nnnc1SCC(=O)Nc1sccc1C(N)=O`, for which the activation was -1.01%.

For the compound `COc1ccccc1NC(=O)CSc1nnc(Cn2nnc(-c3ccccc3)n2)n1-c1ccccc1`, the activation is -0.61%.

With `O=C(CCC(=O)N/N=C/c1ccc(Br)o1)N/N=C/c1ccc(Br)o1`, the activation was 4.48%.

For the compound `CS(=O)(=O)N1CCCC(C(=O)N2CCOCC2)C1` (stereo not given), the activation was -4.42%.

Take `CC(C)N1CCc2c(sc(NC(=O)Cc3ccccc3)c2C#N)C1`: the activation is 43.6%.

With `Cc1ccc(N2C(=O)C(NC(=O)c3c(F)cccc3F)(C(F)(F)F)C3=C2CC(C)(C)CC3=O)cc1` (stereo not given), the activation is 2.49%.

In the case of `CN(C)NC(=O)c1csnc1-c1c(Cl)cccc1Cl`, the activation was 1.27%.

In the case of `COc1ccc(OC)c(CNC(=O)CCc2nc(-c3cccs3)no2)c1`, the activation was 61.3% (active).
